Test results taken from PubChem BioAssay AID1671448 (Corson Lab, School of Medicine, Indiana University, 2021).
The whole screen tested about 20,000 compounds, of which about 660 (3.3%) were called active.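 The calls were made as follows: active = enzyme reaction rate more than 3 SD below the solvent-only control wells on the same plate; inactive = the rest.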 Many of the other results were omitted from the sample, so actives are more common in it than they were.

These molecules were tested against Ferrochelatase, mitochondrial (Homo sapiens) (UniProt P22830) (assay: FECH heme synthesis enzyme blockers – biochemical, purified FECH, Ni-mesoporphyrin absorbance, primary screen (AID 1671448)). Conditions: Ni-mesoporphyrin absorbance 550 nm, screened at 10 µM (by protocol).
Sequence of Ferrochelatase, mitochondrial (Homo sapiens) (P22830 whole entry, looked up): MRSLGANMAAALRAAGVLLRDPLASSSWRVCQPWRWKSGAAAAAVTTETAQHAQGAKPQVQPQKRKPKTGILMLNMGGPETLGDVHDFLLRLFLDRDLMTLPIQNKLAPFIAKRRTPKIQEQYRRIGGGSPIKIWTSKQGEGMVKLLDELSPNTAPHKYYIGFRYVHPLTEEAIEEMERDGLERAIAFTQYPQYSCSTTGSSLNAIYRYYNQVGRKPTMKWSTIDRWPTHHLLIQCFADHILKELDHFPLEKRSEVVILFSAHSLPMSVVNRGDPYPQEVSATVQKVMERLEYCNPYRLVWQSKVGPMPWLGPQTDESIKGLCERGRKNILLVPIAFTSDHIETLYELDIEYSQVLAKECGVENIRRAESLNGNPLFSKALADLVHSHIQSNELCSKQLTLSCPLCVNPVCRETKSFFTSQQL
With `CCOC(=O)Cn1c(=O)n(-c2ccc(C)c(C)c2)c2nc(-c3ccccc3C)nc(C(N)=O)c21` the outcome was “inactive”.
For `O=C1CC(c2cccnc2)c2cnn(CC3CC3)c2N1` (centres undefined), the outcome was “inactive”.
For `Cc1cc2nc(COc3ccc(Cl)cc3NC(=O)COc3ccccc3C)cc(=O)n2o1`, the outcome was “inactive”.
For `O=C1CN(Cc2c(F)cccc2Cl)S(=O)(=O)c2ccccc2N1Cc1ccccc1`, the outcome was “inactive”.
`CCCc1cc(Sc2ccc(NC(=O)Nc3cccc(F)c3)cc2)n2ncnc2n1` was tested, and the outcome was “inactive”.
With `CCCc1cc(NCc2ccc(OC)cc2)n2nc(-c3cccnc3)nc2n1` the outcome was “inactive”.
For `CCOC(=O)N1CCC(NCc2ccccc2-n2ccnc2C)CC1`, the outcome was “inactive”.
With `CCc1ccc(CNC(=O)Cn2c(=O)c3cnc(-c4ccccc4)nc3n(C)c2=O)cc1` the outcome was “inactive”.
In the case of `Cn1c(=O)n(Cc2ccc(F)cc2Cl)c(=O)c2cnc(-c3cccnc3)nc21`, the outcome is reported as “inactive”.
In the case of `Cc1cc(C)c(CN2CCN(Cc3ccccc3Cl)S2(=O)=O)c(C)c1`, the outcome is reported as “inactive”.
In the case of `Cc1ccccc1S(=O)(=O)N1CCN(Cc2nc3cccnc3n2-c2ccccc2)CC1`, the outcome is reported as “inactive”.
For `CC(C)(C)c1ccc(-c2nc3nc(CNc4ccccc4Cl)cc(=O)n3[nH]2)cc1`, the outcome was “active”.
`Cc1cc(C)cc(CCC(=O)NC(C)c2n[nH]c(C)n2)c1` (centres undefined) was tested, and the outcome was “inactive”.
With `CCOc1ccc(N2CC(NC(=O)CC)CC2=O)cc1` (centres undefined) the outcome was “inactive”.
With `Cc1ccc(-c2ccnc(NCc3cnn4ccccc34)n2)c(C)n1` the outcome was “inactive”.
With `CCOc1ccc(C(=O)N2CCN(S(=O)(=O)c3cc4c5c(c3)CCN5C(=O)CC4)CC2)cc1` the outcome was “inactive”.
With `CC(C)CNc1nc(Nc2ccc(Cl)cc2)c2cnn(-c3ccccc3)c2n1` the outcome was “inactive”.
`CCCc1c(C)nc2ncnn2c1Sc1ccccc1NC(=O)c1cccs1` was tested, and the outcome was “inactive”.
In the case of `CNCc1cc(-c2ccc(C)c3ncccc23)ccc1OC`, the outcome is reported as “inactive”.
`CCOc1ccc(CCNC(=O)CN2C(=O)C=C(CC(=O)OC)Nc3ccccc32)cc1OCC` was tested, and the outcome was “inactive”.
With `CCC1=C(c2ccc(OC)cc2)S(=O)(=O)N(CC(=O)NCc2ccc(OC(C)C)cc2)C1=O` the outcome was “inactive”.
For `COc1cccc(CN2CC(=O)N(Cc3cccc(C(F)(F)F)c3)c3ccccc3S2(=O)=O)c1`, the outcome was “inactive”.
For `O=C(Nc1nc2n(n1)C(c1ccccc1Cl)C=C(c1ccccc1)N2)c1ccccc1F` (centres undefined), the outcome was “active”.
For `O=C1CN(S(=O)(=O)c2cc(C(=O)N3CCCC3)cs2)c2ccccc2N1`, the outcome was “inactive”.
In the case of `CN1CCN(Cc2ccc(-n3cccn3)cc2)CC1C(=O)O` (centres undefined), the outcome is reported as “inactive”.
`CC(Cc1ccc2c(c1)OCO2)CN1CCC(NS(C)(=O)=O)CC1` (centres undefined) was tested, and the outcome was “inactive”.
For `CCc1nc(C)sc1CNC(=O)[C@H](N)CC(C)C`, the outcome was “inactive”.
With `CN(CCC1CCCCO1)C(=O)c1ccc(CSc2ncn[nH]2)o1` (centres undefined) the outcome was “inactive”.
For `CCN(CC)c1nc(Nc2ccc(C)cc2)c2cnn(-c3ccccc3)c2n1`, the outcome was “inactive”.
With `O=C(CN1CCN(Cc2ccccc2Cl)S1(=O)=O)Nc1ccccc1Cl` the outcome was “inactive”.
In the case of `CCc1cc(Sc2ccccc2NC(=O)Cc2ccccc2)n2nc(C)nc2n1`, the outcome is reported as “inactive”.
For `Cc1cc(NC(=O)c2ccc(C(C)(C)C)cc2)n(-c2ncnc3c2cnn3-c2ccc(Cl)cc2)n1`, the outcome was “inactive”.
In the case of `COC(C)(C)Cn1ccnc1-c1ccc(Oc2ncccn2)cc1`, the outcome is reported as “inactive”.
`O=C(NC(Cn1cccn1)c1ccccc1)c1cc2n(n1)CCNC2` (centres undefined) was tested, and the outcome was “inactive”.
With `Cc1cc(C)n2nc(CN(C(=O)c3ccco3)c3ccc(Cl)cc3)nc2n1` the outcome was “inactive”.
For `CCC(C)N(Cc1ccsc1)C(=O)c1cn2c(n1)CNCC2` (centres undefined), the outcome was “inactive”.
In the case of `COc1cccc(C(=O)N(Cc2nc3nc(C)cc(C)n3n2)c2ccccc2)c1`, the outcome is reported as “inactive”.
`COc1ccccc1CNc1nc2nc(CNc3ccc(F)cc3)cc(=O)n2[nH]1` was tested, and the outcome was “inactive”.
`CCOc1ccc(-c2nc(CSc3nc4c(c(=O)[nH]3)CCCC4)c(C)o2)cc1OC` was tested, and the outcome was “inactive”.
In the case of `CNS(=O)(=O)c1ccc(C2NCCc3[nH]cnc32)cc1` (centres undefined), the outcome is reported as “inactive”.
For `O=C(CN1CCCN(Cc2cccc(F)c2)S1(=O)=O)Nc1ccc(Br)cc1`, the outcome was “inactive”.
With `CCOc1ccc(N(Cc2nc3nc(C)cc(C)n3n2)C(=O)c2ccco2)cc1` the outcome was “inactive”.
`CCc1c(C)nc2ncnn2c1Sc1ccc(NS(=O)(=O)c2cc(OC)ccc2OC)cc1` was tested, and the outcome was “inactive”.
With `COc1ccccc1C(=O)Nc1nc2n(n1)C(c1ccc(F)cc1)C=C(c1ccccc1)N2` (centres undefined) the outcome was “active”.
`COc1ccc(CNc2nc3nc(CNc4ccc(C)c(Cl)c4)cc(=O)n3[nH]2)cc1` was tested, and the outcome was “inactive”.
`CC1CNC(=O)CCN1Cc1ccc2cccc(Cl)c2n1` (centres undefined) was tested, and the outcome was “inactive”.
In the case of `COc1ccc(NC2=NC(C(=O)Nc3cc(OC)ccc3OC)CC(=O)N2)cc1` (centres undefined), the outcome is reported as “inactive”.
In the case of `COCCNC(=O)C1(C)Cn2c(cc3ccsc32)C(=O)N1c1ccc(OC)cc1` (centres undefined), the outcome is reported as “inactive”.
In the case of `O=C(Nc1nc2n(n1)C(c1ccc(Cl)cc1)C=C(c1ccc(Cl)cc1)N2)c1ccccc1` (centres undefined), the outcome is reported as “inactive”.
For `OCCCc1nc2ccccc2n1-c1ccc2[nH]ccc2c1`, the outcome was “inactive”.
With `Cn1nc(-c2ccccc2)c(-c2ccccc2)c(C(=O)Nc2ccc(S(N)(=O)=O)cc2)c1=O` the outcome was “inactive”.
`CCCSc1ncc(CN2CCC3(CCC(=O)N(C)CC3)CC2)cn1` was tested, and the outcome was “inactive”.
With `CC(COc1ccccc1)NCc1nnc(-c2ccccc2)o1` (centres undefined) the outcome was “active”.
In the case of `O=C(CCn1nnc2ccccc21)N1CCCC(c2ccn[nH]2)C1` (centres undefined), the outcome is reported as “inactive”.
In the case of `O=C(O)[C@H]1C[C@@H](O)CCN1C(=O)C1(c2ccc(Cl)cc2)CC1`, the outcome is reported as “inactive”.
For `Cc1nn(C)cc1-c1c(-c2ccccc2)ncn1CCNC(=O)c1ccncc1`, the outcome was “inactive”.
`CCc1nc(C)c(C(=O)N2CCN(c3nsc4ccccc34)CC2)o1` was tested, and the outcome was “inactive”.
In the case of `CCOc1c(N2CCc3ccccc3C2)c(=O)c1=O`, the outcome is reported as “inactive”.
For `CC(C(=O)NCCc1ccc(S(N)(=O)=O)cc1)N1C(=O)CC(C)(C)Sc2ccccc21` (centres undefined), the outcome was “inactive”.
For `O=C(NCC1CCN(Cc2ccccc2F)C1)c1cc(Cl)no1` (centres undefined), the outcome was “inactive”.
`Cc1cc(C)nc(SC(C)c2n[nH]c(Cc3ccccc3)n2)n1` (centres undefined) was tested, and the outcome was “inactive”.
`COc1ccc(OC)c(S(=O)(=O)Nc2ccc(Sc3c(C)c(C)nc4ncnn34)cc2)c1` was tested, and the outcome was “inactive”.
With `CCN(CC)Cc1cnc2c(C(=O)Nc3cccc4cc(C)oc34)cnn2c1` the outcome was “inactive”.
In the case of `Cn1c(=O)n(CC(=O)NCc2cccs2)c(=O)c2cnc(-c3ccccc3)nc21`, the outcome is reported as “inactive”.
`c1ccc(C2CCN(CCn3ccnc3C3CC3)C2)cc1` (centres undefined) was tested, and the outcome was “inactive”.
With `c1cc(CN2CCOCC2)cc(-c2ccc(NC3CCCC3)nn2)c1` the outcome was “active”.
`Cc1ccc(-c2c(-c3ccccc3)ncn2CCN2CCCC2=O)c(F)c1` was tested, and the outcome was “inactive”.
For `O=C(Nc1ccccc1)c1cc2n(n1)CCN(Cc1cnc[nH]1)C2`, the outcome was “inactive”.
With `CC(=O)Nc1ccc(S(=O)(=O)N2CCN(Cc3nc4cccnc4n3-c3ccc(C)cc3)CC2)cc1` the outcome was “active”.
With `CCOC(=O)CCc1c(C)nc2nc(CNc3ccccc3F)[nH]n2c1=O` the outcome was “active”.
`Fc1ccc(-c2cc(CNc3nccc(C4CCCC4)n3)no2)cc1` was tested, and the outcome was “inactive”.
In the case of `CC(C)NC(=O)C1CCC(Cn2c(=O)c3sccc3n(CC(=O)NCc3ccco3)c2=O)CC1` (centres undefined), the outcome is reported as “inactive”.
In the case of `Cc1ccc(-n2c(=O)n(C)c3c(C(N)=O)nc(-c4ccc(Cl)cc4)nc32)cc1C`, the outcome is reported as “inactive”.
`Cc1ccc2nc(CNC(=O)Cc3ccc4c(c3)OCO4)[nH]c2c1` was tested, and the outcome was “inactive”.
In the case of `COc1ccc(CNc2nc3nc(CN4CCN(c5ccccc5OC)CC4)cc(=O)n3[nH]2)cc1`, the outcome is reported as “active”.
In the case of `CCc1c(C)nc2ncnn2c1Sc1ccc(NC(=O)c2cc(OC)cc(OC)c2)cc1`, the outcome is reported as “active”.
`COc1nc2c(cc1CNC(=O)c1ccncc1F)C(=O)N(C1CCCC1)C2` was tested, and the outcome was “inactive”.
In the case of `Cc1ccc(C2=CC(c3ccc(C)cc3)n3nc(NC(=O)c4ccco4)nc3N2)cc1` (centres undefined), the outcome is reported as “active”.
For `Cc1ccc(OCC(=O)Nc2cc(C)nn2-c2ncnc3c2cnn3-c2cccc(C)c2C)cc1`, the outcome was “inactive”.
With `CCCc1c(C)nc2ncnn2c1Sc1ccc(NC(=O)C(C)(C)C)cc1` the outcome was “active”.
For `O=S(=O)(NCCn1c(-c2ccccc2)nc2cccnc21)c1ccc(Br)cc1`, the outcome was “active”.
With `C=CCn1c(=O)c2cnc(-c3ccc(Cl)cc3)nc2n(C)c1=O` the outcome was “active”.
With `C=CC[C@@H]1CC=C[C@@H](C)N1C(=O)Cc1c(C)nc(C)[nH]c1=O` the outcome was “inactive”.
For `CC(=O)N1CCN(Cc2nc3c(C)c(C)ccc3[nH]2)CC1`, the outcome was “inactive”.
With `CCCOc1cccc(-c2c(Nc3ccccc3)oc3c2c(=O)n(C)c(=O)n3C)c1` the outcome was “inactive”.
With `CC(C)c1nccn1Cc1nc2ccccc2c(=O)[nH]1` the outcome was “inactive”.
In the case of `O=C(Nc1nc2n(n1)C(c1c(F)cccc1Cl)C=C(c1ccccc1)N2)c1ccc(F)cc1` (centres undefined), the outcome is reported as “inactive”.
`O=C1NC(c2cccnc2)(C2CCNCC2)C(=O)N1Cc1ccccc1F` (centres undefined) was tested, and the outcome was “inactive”.
`Cc1cccc(CN2CCCN(CC(=O)NCc3ccc(Cl)cc3)S2(=O)=O)c1` was tested, and the outcome was “inactive”.
For `Cc1ccsc1CN(CCO)C(=O)c1ccc2c(c1)CCCO2`, the outcome was “inactive”.
With `COC(=O)c1ccc(NC(=O)CN2CCN(Cc3ccc(C)cc3)S2(=O)=O)cc1` the outcome was “inactive”.
In the case of `Cc1ccnc(C(NC(=O)c2ccccc2-n2cncn2)C2CC2)c1` (centres undefined), the outcome is reported as “inactive”.
`CN(C)c1ccc(CNC(=O)c2nc(N3CCCC3)c3oc4ccccc4c3n2)cc1` was tested, and the outcome was “inactive”.
`O=C(O)c1cccnc1CN1CCN(Cc2ccc3c(c2)OCO3)CC1` was tested, and the outcome was “inactive”.
